For 17 molecules, residual activity results are on record in ChEMBL document CHEMBL2218924, “A broad activity screen in support of a chemogenomic map for kinase signalling research and drug discovery” (Biochem J, 2013).

The target in test [1] is Mitogen-activated protein kinase 11 (Homo sapiens) (UniProt Q15759). The conditions noted are these: at 1 µM.
Test [2] addresses T1, Mitogen-activated protein kinase 13 (Homo sapiens) (UniProt O15264).
T1 sequence (whole entry): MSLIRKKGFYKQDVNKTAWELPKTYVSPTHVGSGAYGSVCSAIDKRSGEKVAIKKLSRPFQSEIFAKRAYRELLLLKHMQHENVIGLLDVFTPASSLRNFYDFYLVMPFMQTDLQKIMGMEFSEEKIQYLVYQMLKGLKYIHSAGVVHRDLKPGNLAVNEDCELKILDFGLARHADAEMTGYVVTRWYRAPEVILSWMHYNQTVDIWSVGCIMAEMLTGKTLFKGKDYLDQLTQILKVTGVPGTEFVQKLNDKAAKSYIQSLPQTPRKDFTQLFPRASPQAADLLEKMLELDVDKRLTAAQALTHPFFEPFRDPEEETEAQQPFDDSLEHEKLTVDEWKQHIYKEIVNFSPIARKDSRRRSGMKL
The following applies: at 1 µM.

The target of test [3] is T1, Mitogen-activated protein kinase 13 (Homo sapiens). The following applies: at 10 µM.
In test [4] the target is T2, Serine/threonine-protein kinase Sgk1 (Homo sapiens) (UniProt O00141).
T2 sequence (whole entry): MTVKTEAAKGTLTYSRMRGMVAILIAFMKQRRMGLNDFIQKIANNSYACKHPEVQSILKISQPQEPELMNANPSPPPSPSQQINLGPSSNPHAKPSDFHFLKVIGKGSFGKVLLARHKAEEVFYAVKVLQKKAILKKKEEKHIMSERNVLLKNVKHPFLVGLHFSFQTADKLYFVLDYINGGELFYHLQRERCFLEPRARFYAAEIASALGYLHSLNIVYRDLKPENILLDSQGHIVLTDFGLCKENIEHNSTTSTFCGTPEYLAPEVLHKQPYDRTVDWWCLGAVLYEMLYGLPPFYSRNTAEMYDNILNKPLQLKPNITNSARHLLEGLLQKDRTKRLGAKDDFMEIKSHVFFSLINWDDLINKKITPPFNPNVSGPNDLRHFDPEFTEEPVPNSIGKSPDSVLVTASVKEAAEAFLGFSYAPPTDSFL
The following applies: at 1 µM.

Test [5] addresses T2, Serine/threonine-protein kinase Sgk1 (Homo sapiens). The following applies: at 10 µM.
In test [6] the target is T3, Serine/threonine-protein kinase Sgk2 (Homo sapiens) (UniProt Q9HBY8).
T3 sequence (whole entry): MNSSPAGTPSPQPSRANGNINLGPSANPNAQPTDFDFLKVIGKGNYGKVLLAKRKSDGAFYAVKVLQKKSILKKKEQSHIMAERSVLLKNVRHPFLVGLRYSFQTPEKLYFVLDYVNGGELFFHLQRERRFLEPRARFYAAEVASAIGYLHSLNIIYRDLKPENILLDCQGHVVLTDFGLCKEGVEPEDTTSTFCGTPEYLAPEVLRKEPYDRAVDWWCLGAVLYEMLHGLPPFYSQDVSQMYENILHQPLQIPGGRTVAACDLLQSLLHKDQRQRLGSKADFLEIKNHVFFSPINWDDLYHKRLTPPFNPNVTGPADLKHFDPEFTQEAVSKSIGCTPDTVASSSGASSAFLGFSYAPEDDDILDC
The following applies: at 1 µM.

Test [7] has as its target T3, Serine/threonine-protein kinase Sgk2 (Homo sapiens). The conditions noted are these: at 10 µM.
In test [8] the target is T4, Serine/threonine-protein kinase Sgk3 (Homo sapiens) (UniProt Q96BR1).
T4 sequence (whole entry): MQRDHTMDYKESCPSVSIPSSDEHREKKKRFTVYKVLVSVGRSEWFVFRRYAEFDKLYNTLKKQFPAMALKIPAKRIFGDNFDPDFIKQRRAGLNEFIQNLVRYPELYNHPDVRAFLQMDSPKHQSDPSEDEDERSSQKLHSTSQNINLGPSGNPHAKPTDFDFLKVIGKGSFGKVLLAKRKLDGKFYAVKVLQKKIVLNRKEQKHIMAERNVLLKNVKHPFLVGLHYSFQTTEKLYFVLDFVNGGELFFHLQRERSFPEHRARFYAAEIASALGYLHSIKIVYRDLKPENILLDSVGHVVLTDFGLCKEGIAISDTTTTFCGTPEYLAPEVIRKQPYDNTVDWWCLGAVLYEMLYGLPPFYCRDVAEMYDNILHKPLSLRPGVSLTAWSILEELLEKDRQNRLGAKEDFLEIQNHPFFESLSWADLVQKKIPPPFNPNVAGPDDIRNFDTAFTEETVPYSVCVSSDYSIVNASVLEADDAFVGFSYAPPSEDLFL
The following applies: at 10 µM.

For test [9], the target named is Serine/threonine-protein kinase SIK1 (Homo sapiens) (UniProt P57059). The following applies: at 1 µM.
The target is the same in test [10]. The following applies: at 10 µM.
Test [11] concerns the target SRSF protein kinase 1 (Homo sapiens) (UniProt Q96SB4). The conditions noted are these: at 1 µM.
Test [12] has the same target. The conditions noted are these: at 10 µM.
Test [13] concerns the target SRSF protein kinase 2 (Homo sapiens) (UniProt P78362). The following applies: at 1 µM.
Test [14] has the same target. The conditions noted are these: at 10 µM.
Test [15] concerns the target Serine/threonine-protein kinase 33 (Homo sapiens) (UniProt Q9BYT3). The conditions noted are these: at 1 µM.
The target is the same in test [16]. The conditions noted are these: at 10 µM.
For test [17], the target named is Serine/threonine-protein kinase PLK2 (Homo sapiens) (UniProt Q9NYY3). The conditions noted are these: at 1 µM.
The target is the same in test [18]. The conditions noted are these: at 10 µM.
Test [19] addresses Tyrosine-protein kinase SYK (Homo sapiens) (UniProt P43405). The following applies: at 1 µM.
The target in test [20] is Mitogen-activated protein kinase 11 (Homo sapiens) (UniProt Q15759). The conditions noted are these: at 10 µM.

SRSF protein kinase 1 (Homo sapiens), sequence (Q96SB4 whole entry): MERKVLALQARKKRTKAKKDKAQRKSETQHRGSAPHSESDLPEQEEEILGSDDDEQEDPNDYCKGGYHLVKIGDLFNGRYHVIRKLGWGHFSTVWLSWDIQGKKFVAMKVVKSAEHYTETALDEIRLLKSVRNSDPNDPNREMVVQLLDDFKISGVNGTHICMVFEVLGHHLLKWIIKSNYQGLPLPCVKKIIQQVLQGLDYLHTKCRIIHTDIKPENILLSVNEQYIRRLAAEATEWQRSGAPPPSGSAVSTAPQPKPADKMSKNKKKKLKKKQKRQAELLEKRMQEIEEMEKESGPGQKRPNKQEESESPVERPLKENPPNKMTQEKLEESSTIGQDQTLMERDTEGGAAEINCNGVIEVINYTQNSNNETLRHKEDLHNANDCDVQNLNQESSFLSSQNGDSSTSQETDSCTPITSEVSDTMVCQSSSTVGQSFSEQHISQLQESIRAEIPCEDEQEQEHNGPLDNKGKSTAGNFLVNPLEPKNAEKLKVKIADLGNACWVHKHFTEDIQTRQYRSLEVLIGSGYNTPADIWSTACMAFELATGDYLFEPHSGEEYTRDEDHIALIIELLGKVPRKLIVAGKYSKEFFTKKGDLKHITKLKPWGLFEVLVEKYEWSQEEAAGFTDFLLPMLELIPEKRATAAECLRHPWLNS
Serine/threonine-protein kinase PLK2 (Homo sapiens), sequence (Q9NYY3 whole entry, looked up): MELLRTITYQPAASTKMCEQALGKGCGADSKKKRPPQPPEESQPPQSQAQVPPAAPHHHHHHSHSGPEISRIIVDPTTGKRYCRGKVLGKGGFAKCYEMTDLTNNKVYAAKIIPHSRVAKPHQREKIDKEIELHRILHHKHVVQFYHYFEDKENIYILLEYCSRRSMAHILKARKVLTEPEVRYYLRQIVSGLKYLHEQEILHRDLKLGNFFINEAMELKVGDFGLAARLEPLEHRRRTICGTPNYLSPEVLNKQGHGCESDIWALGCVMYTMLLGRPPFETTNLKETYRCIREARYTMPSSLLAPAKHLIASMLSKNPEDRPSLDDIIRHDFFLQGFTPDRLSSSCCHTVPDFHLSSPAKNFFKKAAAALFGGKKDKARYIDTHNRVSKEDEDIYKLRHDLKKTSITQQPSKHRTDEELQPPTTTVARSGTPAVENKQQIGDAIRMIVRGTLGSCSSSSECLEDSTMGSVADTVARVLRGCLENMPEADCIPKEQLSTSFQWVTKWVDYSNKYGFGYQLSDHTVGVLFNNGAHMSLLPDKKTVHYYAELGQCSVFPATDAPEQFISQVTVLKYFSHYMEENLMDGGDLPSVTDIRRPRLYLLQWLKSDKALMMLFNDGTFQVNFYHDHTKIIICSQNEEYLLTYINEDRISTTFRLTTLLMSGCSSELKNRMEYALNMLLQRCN
Mitogen-activated protein kinase 11 (Homo sapiens), sequence (Q15759 whole entry): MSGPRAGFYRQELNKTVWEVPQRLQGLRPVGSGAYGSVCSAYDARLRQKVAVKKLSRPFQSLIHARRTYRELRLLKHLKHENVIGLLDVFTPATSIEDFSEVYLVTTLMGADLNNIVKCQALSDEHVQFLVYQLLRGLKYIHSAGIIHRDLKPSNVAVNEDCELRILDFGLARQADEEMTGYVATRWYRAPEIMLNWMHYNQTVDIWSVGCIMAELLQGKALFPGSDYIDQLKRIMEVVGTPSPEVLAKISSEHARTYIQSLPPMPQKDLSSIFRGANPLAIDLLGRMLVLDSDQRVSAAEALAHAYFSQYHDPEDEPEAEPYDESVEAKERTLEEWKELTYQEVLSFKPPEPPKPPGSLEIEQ
SRSF protein kinase 2 (Homo sapiens), sequence (P78362 whole entry, looked up): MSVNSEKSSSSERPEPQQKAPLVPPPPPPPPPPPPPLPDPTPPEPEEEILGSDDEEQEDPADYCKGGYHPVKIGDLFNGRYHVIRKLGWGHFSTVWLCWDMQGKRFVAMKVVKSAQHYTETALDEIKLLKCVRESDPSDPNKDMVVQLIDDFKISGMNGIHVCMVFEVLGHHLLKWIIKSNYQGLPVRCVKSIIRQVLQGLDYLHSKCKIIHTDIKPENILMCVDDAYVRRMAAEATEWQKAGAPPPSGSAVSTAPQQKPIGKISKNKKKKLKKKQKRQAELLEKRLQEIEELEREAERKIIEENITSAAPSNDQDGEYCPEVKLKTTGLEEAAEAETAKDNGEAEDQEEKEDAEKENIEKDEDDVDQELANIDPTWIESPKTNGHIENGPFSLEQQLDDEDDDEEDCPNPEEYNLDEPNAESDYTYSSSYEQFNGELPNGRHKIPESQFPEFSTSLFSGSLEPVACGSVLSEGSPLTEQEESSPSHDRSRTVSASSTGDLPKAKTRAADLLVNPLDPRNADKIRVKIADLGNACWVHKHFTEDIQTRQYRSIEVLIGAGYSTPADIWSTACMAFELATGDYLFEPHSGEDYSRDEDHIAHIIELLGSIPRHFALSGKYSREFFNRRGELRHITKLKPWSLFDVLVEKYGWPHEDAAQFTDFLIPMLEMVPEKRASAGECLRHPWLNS
Serine/threonine-protein kinase 33 (Homo sapiens), sequence (Q9BYT3 whole entry, looked up): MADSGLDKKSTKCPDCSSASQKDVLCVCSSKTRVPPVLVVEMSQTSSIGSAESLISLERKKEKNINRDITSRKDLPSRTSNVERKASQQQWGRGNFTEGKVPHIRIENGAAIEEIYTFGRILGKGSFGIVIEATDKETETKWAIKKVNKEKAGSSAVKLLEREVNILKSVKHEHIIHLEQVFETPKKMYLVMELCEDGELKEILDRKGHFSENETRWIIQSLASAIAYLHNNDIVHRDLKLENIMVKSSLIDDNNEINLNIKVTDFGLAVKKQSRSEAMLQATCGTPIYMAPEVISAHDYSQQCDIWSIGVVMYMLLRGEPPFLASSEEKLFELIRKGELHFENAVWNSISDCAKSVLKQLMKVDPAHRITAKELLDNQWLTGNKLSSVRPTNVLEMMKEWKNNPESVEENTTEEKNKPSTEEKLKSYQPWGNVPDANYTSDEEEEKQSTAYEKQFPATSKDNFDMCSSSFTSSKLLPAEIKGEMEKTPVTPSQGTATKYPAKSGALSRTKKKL
Serine/threonine-protein kinase SIK1 (Homo sapiens), sequence (P57059 whole entry): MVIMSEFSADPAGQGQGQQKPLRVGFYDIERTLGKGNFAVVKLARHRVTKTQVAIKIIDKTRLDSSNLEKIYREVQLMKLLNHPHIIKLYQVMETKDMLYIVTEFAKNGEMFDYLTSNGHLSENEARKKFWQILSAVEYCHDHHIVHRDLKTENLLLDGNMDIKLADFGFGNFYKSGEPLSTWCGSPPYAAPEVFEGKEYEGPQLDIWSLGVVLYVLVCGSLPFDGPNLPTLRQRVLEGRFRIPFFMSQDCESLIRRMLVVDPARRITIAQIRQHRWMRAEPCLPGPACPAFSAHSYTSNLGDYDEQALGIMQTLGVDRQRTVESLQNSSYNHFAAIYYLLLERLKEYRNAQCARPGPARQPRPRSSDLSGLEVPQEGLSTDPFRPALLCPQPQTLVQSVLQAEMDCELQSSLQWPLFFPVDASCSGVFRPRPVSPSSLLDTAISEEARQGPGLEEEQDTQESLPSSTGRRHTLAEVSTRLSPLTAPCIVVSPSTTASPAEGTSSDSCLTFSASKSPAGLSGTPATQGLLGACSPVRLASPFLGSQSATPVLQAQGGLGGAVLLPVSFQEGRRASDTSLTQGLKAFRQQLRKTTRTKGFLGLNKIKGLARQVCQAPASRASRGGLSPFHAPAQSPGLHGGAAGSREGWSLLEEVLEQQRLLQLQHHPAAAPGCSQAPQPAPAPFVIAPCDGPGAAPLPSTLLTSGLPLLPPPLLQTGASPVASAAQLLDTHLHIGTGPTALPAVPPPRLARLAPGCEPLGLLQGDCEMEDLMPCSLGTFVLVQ

With `CCCC(=O)Oc1ccc2[nH]c(C(=O)c3cc4ccccc4[nH]3)cc2c1`, the residual activity in test [1] is 104%; in test [2], 104%; in test [3], 86%; in test [4], 101%; in [5], 95%; in test [6] it was 99%. Moreover, the residual activity is 96% in test [7]; 85% in test [8]; 83% in test [9]; 54% in test [10]; 104% in [11]; 103% in [12]. Besides, the residual activity turned out to be 103% in [13]; 87% in [14]; 92% in [15]; 91% in test [16]; 102% in [17]; 107% in [18]. Moreover, the residual activity in test [19] amounted to 126%.
Consider `CCCCc1c(-c2ccc(OC)cc2)[nH]c2nccnc12`, for which the residual activity in test [1] worked out at 106%; in test [4], 106%; in [5], 117%; in [6], 90%; in test [7], 81%; in [8] it was 88%. For the same molecule, the residual activity in test [9] was found to be 86%; in test [10] it was 78%; in test [11], 118%; in [12], 106%; in test [13], 90%; in [14] it was 84%. Also, the residual activity in test [15] came out at 106%; in [19], 37%.
On to `O=C1Nc2ccc(Cl)cc2/C1=C/c1cc(Cl)c(O)c(Cl)c1`, for which the residual activity in test [1] is 88%; in test [20], 67%; in test [3], 93%; in [4], 64%; in test [5], 69%; in test [6] it was 84%. The residual activity in [7] is 55%; in [8] it was 81%; in [9], 72%; in test [10], 71%; in test [13] it was 100%; in [14] it was 69%. In addition, the residual activity in test [15] was found to be 88%; in [16], 94%; in [17] it was 94%; in test [18] it was 92%; in [19], 96%.
As for `COc1cc2nccc(Oc3ccc(NC(=S)NC(=O)c4ccccc4C)cc3)c2cc1OC`, the residual activity in test [1] was found to be 83%; in [20], 87%; in test [2], 101%; in test [3], 87%; in [6] it was 99%; in test [8] it was 79%. The residual activity in test [9] came to 32%; in test [10] it was 37%; in test [11], 102%; in [12], 96%; in test [13], 100%; in test [14] it was 91%. Moreover, the residual activity in [15] came out at 97%; in [16], 90%; in test [17], 72%; in [18], 35%; in [19], 99%.
As to `O=C1Cc2c([nH]c3ccc(Br)cc23)-c2ccccc2N1`, the residual activity in test [1] turned out to be 98%; in [20] it was 89%; in [2] it was 98%; in [3], 68%; in test [4] it was 95%; in [5], 81%. For the same molecule, the residual activity turned out to be 99% in test [6]; 74% in test [7]; 83% in test [8]; 91% in [9]; 36% in test [10]; 97% in test [15]. The residual activity in [16] was determined as 81%; in test [17] it was 99%; in test [18], 91%; in test [19], 72%.
For `Nc1ncnc2c1cnn2-c1ccccc1`, the residual activity in test [1] worked out at 97%; in test [20], 85%; in test [4] it was 90%; in test [5], 98%; in [7], 68%; in test [8] it was 93%. Also, the residual activity in test [10] turned out to be 138%; in test [14], 97%; in test [15], 97%; in test [16] it was 100%; in [18] it was 97%.
Regarding `COc1cc2ncnc(Nc3cccc(Cl)c3)c2cc1OC`, the residual activity in [20] stood at 45%; in test [2] it was 118%; in [3], 109%; in [4] it was 89%; in [5], 113%; in [6], 77%. For the same molecule, the residual activity in test [7] was 70%; in test [9] it was 84%; in test [11], 101%; in [12] it was 108%; in test [13], 104%; in test [17] it was 109%. The residual activity in [18] amounted to 82%; in test [19], 121%.
Turning to `O=c1cc(N2CCOCC2)oc2c(-c3ccccc3)cccc12`, the residual activity in test [2] is 101%; in test [3], 71%; in test [4] it was 75%; in test [8], 74%; in test [16], 78%.
As for `O=C1NC(=O)C(c2cn(CCCO)c3ncccc23)=C1c1cnccn1`, the residual activity in test [2] came to 99%; in test [3], 94%; in test [7] it was 92%; in test [9], 129%; in test [10], 84%; in test [19], 93%.
With `COc1ccc(Cl)cc1NC(=O)Nc1cc(C)nc2ccccc12`, the residual activity in [4] was determined as 80%; in test [5] it was 73%; in test [8] it was 78%; in test [9], 93%; in test [10] it was 134%; in test [13], 94%. Moreover, the residual activity stood at 86% in [14], 99% in test [15] and 98% in test [16].
With `N#C/C(=C1/Nc2ccccc2S1)c1ccnc(NCCc2cccnc2)n1`, the residual activity worked out at 78% in test [2]; 48% in test [3]; 146% in test [9]; 78% in [10]; 97% in [17]; 71% in test [18].
For the molecule `O=C1NC(=O)C(c2cn(CCCn3ccnc3)c3ccccc23)=C1Nc1ccccc1`, the residual activity in [4] was 46%; in [5], 14%; in test [6] it was 52%; in test [7], 12%; in test [9] it was 79%; in [10], 36%. Also, the residual activity was 75% in test [15], 32% in [16] and 105% in [19].
As to `Cn1c2ccccc2c2c3c(c4c5ccccc5n(CCC#N)c4c21)CNC3=O`, the residual activity in [20] was 100%; in [2], 99%; in [4], 82%; in test [5], 40%; in test [6], 76%; in test [7], 47%. Further, the residual activity was 9% in test [9]; 24% in [10]; 6% in [15]; 14% in test [16]; 3% in test [19].
Turning to `Oc1cccc(-c2nc(N3CCOCC3)c3oc4ncccc4c3n2)c1`, the residual activity in [7] is 66%; in test [9], 91%; in test [10], -1%; in test [18], 98%; in [19], 131%.
As to `COc1ccc(CNC(=O)Nc2ncc([N+](=O)[O-])s2)cc1`, the residual activity in test [14] was 78%.
In the case of `CCN(CC)CCNC(=O)c1c(C)[nH]c(/C=C2\C(=O)Nc3ccc(Cl)cc32)c1C`, the residual activity in [4] was 59%; in [5], 23%; in test [6], 60%; in test [7] it was 32%; in test [8], 73%; in test [9], 31%. Further, the residual activity was 5% in [10]; 98% in test [13]; 78% in test [14]; 33% in [15]; 6% in test [16]; 98% in test [17]. Besides, the residual activity in [18] came out at 58%.
For `N#Cc1c(NC(=O)c2cccc3ccccc23)sc2c1CCCC2`, the residual activity in test [7] came to 90%; in [8], 86%; in test [9], 136%; in [14], 92%; in [16], 92%.
